Screening results: PubChem, several laboratories
This is a sample that favours compounds with a hit; in the whole collection about 4.6% have one here.
Mdm2-MdmX inh: human Mdm2/MdmX binding inhibition; inhibition, % at 8 µM; SaOS-2 split-luciferase Mdm2/MdmX complementation, luminescence; O15151+Q00987; 330,000 compounds, 3% hits;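 active = inhibition of at least 50% at 8 µM in the primary screen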
KKLEB tox: CF airway cell cytotoxicity counter-screen. KKLEB CF airway cells viability, ATPlite luminescence, overnight; hits give low values; cells stimulated with P. aeruginosa culture filtrate. activity change (cytotoxicity), % at 5 µM. 360,000 compounds, 0.36% hits. AID 602141;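 active = corrected activity change at or below -50% at 5 µM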
ABHD5 PLIN5 PPI: ABHD5-PLIN5 protein interaction inhibition; 360,000 compounds, 0.78% hits; Split G. princeps luciferase complementation, luminescence, 4 h; AID 602281; Q00G26+Q8WTS1; inhibition, % at 4 µM;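 active = inhibition above the mean inhibition across every tested compound plus 3 SD, cut at about 22% in these data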;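 note: 0% = DMSO only wells and the 100% control is not disclosed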
Target sequence (Q00G26 whole entry, looked up): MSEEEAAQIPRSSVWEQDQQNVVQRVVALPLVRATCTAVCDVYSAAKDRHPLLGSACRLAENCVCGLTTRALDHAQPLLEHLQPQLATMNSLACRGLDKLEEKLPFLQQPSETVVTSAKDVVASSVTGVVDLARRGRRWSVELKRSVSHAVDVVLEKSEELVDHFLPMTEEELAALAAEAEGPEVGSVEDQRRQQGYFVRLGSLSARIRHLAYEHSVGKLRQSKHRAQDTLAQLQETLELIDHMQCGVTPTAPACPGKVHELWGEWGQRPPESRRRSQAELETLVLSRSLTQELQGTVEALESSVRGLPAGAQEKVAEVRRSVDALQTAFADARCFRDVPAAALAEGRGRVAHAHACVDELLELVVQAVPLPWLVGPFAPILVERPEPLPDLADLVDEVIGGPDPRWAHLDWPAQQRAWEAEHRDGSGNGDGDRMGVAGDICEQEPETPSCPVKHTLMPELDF
Target sequence (Q8WTS1 whole entry, looked up): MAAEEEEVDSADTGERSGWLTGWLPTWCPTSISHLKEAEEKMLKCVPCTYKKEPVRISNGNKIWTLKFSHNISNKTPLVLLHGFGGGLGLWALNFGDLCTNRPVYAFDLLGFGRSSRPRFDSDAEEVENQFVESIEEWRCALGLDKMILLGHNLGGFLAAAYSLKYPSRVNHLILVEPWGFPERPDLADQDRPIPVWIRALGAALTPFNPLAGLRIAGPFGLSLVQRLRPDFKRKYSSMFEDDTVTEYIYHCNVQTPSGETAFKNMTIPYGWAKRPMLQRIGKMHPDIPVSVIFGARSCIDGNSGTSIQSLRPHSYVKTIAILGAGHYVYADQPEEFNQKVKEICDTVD
CF NFkB inh: inhibitors of cystic fibrosis induced NF-kB; inhibition, % at 5 µM; 360,000 compounds, 0.86% hits; KKLEB NF-kB-GFP reporter, PAF-induced, GFP fluorescence overnight;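 active = at least 50% inhibition at 5 µM, scaled per plate between neutral and stimulator controls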;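 note: PAF is a Pseudomonas aeruginosa culture filtrate used as stimulus; plate controls were PAF-stimulated DMSO wells for no effect and unstimulated DMSO wells for full effect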
HIF-2a block: blocks HIF-2a reporter activity | 360,000 compounds, 0.72% hits | AID 624352 | inhibition, % at 18.8 µM | 786-0 RCC cells HIF-2a reporter, luciferase luminescence, overnight;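 active = inhibition of the luminescence signal of 40% or more relative to plate controls, in a single-dose primary screen at 18.75 µM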
Peg3 promoter: inhibitors of Peg3 promoter; AID 588405; inhibition, % at 20 µM; 360,000 compounds, 1.7% hits; HeLa PEG-Prom luciferase reporter, luminescence, overnight;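 active = inhibition of at least 50% at 20 µM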
Mdm2 MdmX conf: human Mdm2/MdmX binding inhibition, confirmed | AID 489028 | 10,000 compounds, 55% hits | luminescent assay | shares compounds with Mdm2-MdmX inh | inhibition, % at 8 µM; in the data active = inhibition above about 40%
Full FLuc ctr: inhibits full-length luciferase, flagging false Mdm2/MdmX hits | shares compounds with Mdm2-MdmX inh | SaOS-2 full-length luciferase counterscreen, luminescence | inhibition, % at 8 µM | 6,200 compounds, 77% hits | AID 504607;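 active = mean inhibition at 8 µM reaching about 37%, which flags the compound as non-specific, limit read from the data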;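 note: p53-null SaOS-2 cells with luciferase driven by a doxycycline-inducible promoter; compound on cells about two nights before reading with doxycycline added after day one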
An asterisk follows results filed as active.

Results for COC(=O)C1=C(c2ccc(Cl)c(C(F)(F)F)c2)C[C@@H]2CC[C@H]1N2C(=O)N1CCC(O)(c2ccc(Cl)cc2)CC1 ?
Mdm2-MdmX inh: 88.1*; KKLEB tox: 1.2; ABHD5 PLIN5 PPI: -5.0; CF NFkB inh: 11.2; HIF-2a block: 2.4; Peg3 promoter: 47.0; Mdm2 MdmX conf: 15.6

How did N=Cc1c(O)n(-c2cccc(Cl)c2)c(=O)[nH]c1=O do in these assays?
Mdm2-MdmX inh: 19.6; KKLEB tox: -18.6; ABHD5 PLIN5 PPI: 3.5; CF NFkB inh: 4.8; HIF-2a block: 12.8; Peg3 promoter: 0.5

What do the screens show for `O=C1c2cccc(N3CCNCC3)c2C2CCCCN12` (configuration not stated)?
KKLEB tox: 13.2; ABHD5 PLIN5 PPI: 1.8; CF NFkB inh: 12.7; HIF-2a block: 9.2; Peg3 promoter: 1.3

How did C[n+]1c(-c2ccccc2)c2cc(N)ccc2c2ccc(N)cc21 do in these assays?
Mdm2-MdmX inh: 84.9*; KKLEB tox: -9.4; ABHD5 PLIN5 PPI: -18.7; CF NFkB inh: -7.5; HIF-2a block: 27.3; Peg3 promoter: 74.5*; Mdm2 MdmX conf: 70.2*; Full FLuc ctr: 13.0

What do the screens show for `CCC(C)C(=O)N[C@@H](c1ccccc1)[C@@H](O)C(=O)O[C@H]1C[C@@]2(O)[C@@H](OC(=O)c3ccccc3)C3[C@](C)(C(=O)[C@H](OC(C)=O)C(=C1C)C2(C)C)[C@@H](O)C[C@H]1OC[C@@]31OC(C)=O` (some centres not stated)?
Mdm2-MdmX inh: 62.4*; KKLEB tox: -21.7; ABHD5 PLIN5 PPI: -6.7; CF NFkB inh: 21.3; HIF-2a block: 21.6; Peg3 promoter: 13.9; Mdm2 MdmX conf: 66.1*; Full FLuc ctr: 39.2*

Results for CCCCn1c(=O)c(C(=O)NCc2ccc(Cl)cc2)c(O)c2ccccc21 ?
Mdm2-MdmX inh: 51.8*; KKLEB tox: -6.8; ABHD5 PLIN5 PPI: 1.5; CF NFkB inh: 5.2; HIF-2a block: 28.7; Peg3 promoter: 29.6; Mdm2 MdmX conf: 13.9

How did CCCCCn1c(=O)c(C(=O)NCc2ccccc2Cl)c(O)c2ccccc21 do in these assays?
Mdm2-MdmX inh: 27.5; KKLEB tox: 1.7; ABHD5 PLIN5 PPI: -4.7; CF NFkB inh: -4.0; HIF-2a block: 16.6; Peg3 promoter: 9.6

How did COc1ccc2c(c1)/C(=C/c1cnc[nH]1)C(=O)N2 do in these assays?
Mdm2-MdmX inh: 85.3*; KKLEB tox: -21.1; ABHD5 PLIN5 PPI: -1.3; CF NFkB inh: 54.3*; HIF-2a block: -101.5; Peg3 promoter: 99.6*; Mdm2 MdmX conf: 71.7*; Full FLuc ctr: 32.2

What do the screens show for `CCOC(=O)c1cc2cc(OC)ccc2n1C1CCN(Cc2ccccc2)CC1`?
ABHD5 PLIN5 PPI: -11.8; HIF-2a block: -89.1

What do the screens show for `C[C@@H]1O[C@@H](O[C@H]2C[C@@H](O)[C@]3(CO)[C@H]4[C@H](O)C[C@]5(C)[C@@H](C6=CC(=O)OC6)CC[C@]5(O)[C@@H]4CC[C@]3(O)C2)[C@H](O)[C@H](O)[C@H]1O`?
Mdm2-MdmX inh: 82.6*; KKLEB tox: 18.1; ABHD5 PLIN5 PPI: -1.4; CF NFkB inh: 91.0*; HIF-2a block: 87.5*; Peg3 promoter: 102.5*; Mdm2 MdmX conf: 79.7*; Full FLuc ctr: 11.8

Results for CCc1nn2c(=O)c(F)c(N3CCNCC3)nc2s1 ?
KKLEB tox: -12.0; ABHD5 PLIN5 PPI: 10.0; CF NFkB inh: 3.0; HIF-2a block: -3.0; Peg3 promoter: -23.9

What do the screens show for `COc1ccc(CCNC(=O)c2c(N)n(CCN3CCOCC3)c3nc4ccccc4nc23)cc1`?
Mdm2-MdmX inh: 76.2*; KKLEB tox: -9.4; ABHD5 PLIN5 PPI: 3.1; CF NFkB inh: 5.1; HIF-2a block: 16.5; Peg3 promoter: 22.5; Mdm2 MdmX conf: 7.9

Results for O=C(O)CCn1cc(C=C2C(=O)NC(=S)NC2=O)c(-c2cccc(Cl)c2)n1 ?
Mdm2-MdmX inh: 2.3; KKLEB tox: 1.3; ABHD5 PLIN5 PPI: 7.5; CF NFkB inh: 1.5; HIF-2a block: 11.1; Peg3 promoter: -12.0

What do the screens show for `CCOC(=O)[C@]12Cc3c(cc(OC)c(OC)c3OC)[C@H]1N(CCC(=O)OC)C(=O)c1ccccc12`?
ABHD5 PLIN5 PPI: 0.6; HIF-2a block: 21.7

Results for COc1ccc(C2=NCc3nnc(C)n3-c3ccc(Cl)cc32)cc1Cl ?
Mdm2-MdmX inh: 64.9*; KKLEB tox: -6.4; ABHD5 PLIN5 PPI: 10.1; CF NFkB inh: -29.0; HIF-2a block: -40.9; Peg3 promoter: -26.3; Mdm2 MdmX conf: 28.2

How did COc1ccc(O)c2c(=O)c3c(OC)cc4c(c3oc12)C1C=COC1O4 (configuration not stated) do in these assays?
Mdm2-MdmX inh: 73.7*; KKLEB tox: -19.4; ABHD5 PLIN5 PPI: -7.0; CF NFkB inh: -22.8; HIF-2a block: 13.4; Peg3 promoter: 20.4; Mdm2 MdmX conf: 63.2*; Full FLuc ctr: 41.6*

What do the screens show for `CCOc1ccc(Cl)cc1CNCCc1ccccc1F`?
Mdm2-MdmX inh: 16.1; KKLEB tox: 8.9; ABHD5 PLIN5 PPI: -2.2; CF NFkB inh: -1.5; HIF-2a block: 4.1; Peg3 promoter: 73.7*

What do the screens show for `CCOC(=O)c1ccccc1C(=O)OCC`?
Mdm2-MdmX inh: -9.1; KKLEB tox: 5.0; ABHD5 PLIN5 PPI: -4.1; CF NFkB inh: 1.1; HIF-2a block: 3.2; Peg3 promoter: -1.5

Results for C/C=C(\C)C(=O)N[C@@H](c1ccccc1)[C@@H](O)C(=O)O[C@H]1C[C@@]2(O)[C@@H](OC(=O)c3ccccc3)C3[C@](C)(C(=O)[C@H](OC(C)=O)C(=C1C)C2(C)C)[C@H](O)C[C@H]1OC[C@@]31OC(C)=O (some centres not stated) ?
Mdm2-MdmX inh: 40.0; KKLEB tox: -0.4; ABHD5 PLIN5 PPI: -0.8; CF NFkB inh: 1.1; HIF-2a block: 23.9; Peg3 promoter: 22.6

What do the screens show for `COC(=O)C1=C(c2ccc(OC(F)(F)F)cc2)C[C@@H]2CC[C@H]1N2C(=O)N1CCOCC1`?
Mdm2-MdmX inh: 8.8; KKLEB tox: 12.6; ABHD5 PLIN5 PPI: 5.2; CF NFkB inh: -15.0; HIF-2a block: 4.3; Peg3 promoter: 8.0

How did CN1CCC(c2c[nH]c3ccc(O)cc23)CC1 do in these assays?
KKLEB tox: 13.1; ABHD5 PLIN5 PPI: -1.5; CF NFkB inh: 15.0; HIF-2a block: 0.6; Peg3 promoter: 1.0
